Experimental data from PubChem BioAssay (Tox21).
Where “and” joins values, the source holds several entries; their conditions need not be identical. Equal values may be shown once. Records with an inconclusive call do not appear. Calls of active or inactive are those of the source. Unless noted, the call rests on the fitted dose curve; in most records, active means well fitted curve in the direction sought with a large enough effect in the repeat runs; inconclusive means weak or mixed curves; inactive means no such curve, though single readings can be large; an effect the other way counts as inactive or inconclusive.

Key:
[1] = qHTS assay to test for compound auto fluorescence at 535 nm (green) in HEK293 cells (AID 720680)
[2] = qHTS assay to test for compound auto fluorescence at 460 nm (blue) in HEK293 cell free culture (AID 720681)
Outline: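 Test compounds were pinned into cell-free culture medium (DMEM with 10% FBS) and fluorescence was read directly at Ex/Em 405/460 nm. Signals were expressed as fluorescence equivalents of triamterene, with DMSO vehicle as control.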

[3] = qHTS assay to test for compound auto fluorescence at 535 nm (green) in HEK293 cell free culture (AID 720682)
Outline: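 Measurement is a direct plate read of green fluorescence (485 nm in, 535 nm out) after compound addition to serum-supplemented DMEM lacking cells, with fluorescein used to express intensities.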

[4] = qHTS assay to test for compound auto fluorescence at 590 nm (red) in HEK293 cell free culture (AID 720683)
Outline: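 Tox21 10K library compounds were pinned into cell-free DMEM with 10% FBS and fluorescence was read at excitation 540 nm. Activity is expressed as Rose Bengal sodium equivalency.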

[5] = qHTS assay to test for compound auto fluorescence at 590 nm (red) in HepG2 cell free culture (AID 720684)
Outline: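 Ex 540 / Em 590 nm read of compound in cell-free MEM (10% FBS). Rose Bengal sodium reference.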

[6] = qHTS assay to test for compound auto fluorescence at 460 nm (blue) in HepG2 cell free culture (AID 720685)
Outline: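 Cell-free plates of MEM plus 10% FBS received 23 nL compound or DMSO vehicle; blue-channel (405/460 nm) intensity scored against triamterene as reference fluorophore.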

[7] = qHTS assay to test for compound auto fluorescence at 535 nm (green) in HepG2 cell free culture (AID 720686)
[8] = qHTS assay to test for compound auto fluorescence at 460 nm (blue) in HepG2 cells (AID 720687)
Outline: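 Cells (2,000/well in MEM with 10% FBS) attached overnight at 37 C, then were exposed to compound or DMSO for 1 hr at 37 C, 5% CO2. Fluorescence read at Ex/Em 405/460 nm, expressed as triamterene-equivalent signal.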

[9] = target: Glucocorticoid receptor (Homo sapiens) (UniProt P04150); assay: qHTS assay to identify small molecule agonists of the glucocorticoid receptor (GR) signaling pathway (AID 720691; active means well fitted activation curve with a large enough effect in the signal ratio in the repeat runs, not every such curve was filed as active; the % refers to the signal ratio; further: potency means the concentration at half of the fitted maximal effect)
Outline: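 Compounds in DMSO, alongside positive controls, were added to GR-bla HeLa reporter cells and incubated 18 h at 37 C; GRE-driven beta-lactamase was detected by fluorescence after 2 h with FRET substrate at room temperature.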

[10] = target: Glucocorticoid receptor (Homo sapiens) (UniProt P04150); assay: qHTS assay to identify small molecule antagonists of the glucocorticoid receptor (GR) signaling pathway (AID 720692; active means well fitted inhibition curve with a large enough effect in the signal ratio in the repeat runs, not every such curve was filed as active; the % refers to the signal ratio; further: potency means the concentration at half of the fitted maximal effect)
Outline: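 In a 1536-well cell format, compounds were added 4 h after seeding GR-bla HeLa cells, together with dexamethasone at 5 nM final; reporter activity was measured by FRET-substrate fluorescence following 18 h at 37 C.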

[11] = qHTS assay to identify small molecule antagonists of the glucocorticoid receptor (GR) signaling pathway - cell viability counter screen (AID 720693); further: nearly all actives have a fitted effect of over 55% in size
[12] = qHTS assay for identifying genotoxic compounds that show differential cytotoxicity against isogenic chicken DT40 cell lines with known DNA damage response pathways - wild type cell line (AID 743012); further: nearly all actives have a fitted effect of over 60% in size; further: potency means the concentration at half of the fitted maximal effect
Outline: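 Viability of DNA repair-proficient chicken DT40 cells was assessed by CellTiter-Glo luminescence following 40 h compound exposure at 37 C/5% CO2.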

[13] = qHTS assay for identifying genotoxic compounds that show differential cytotoxicity against isogenic chicken DT40 cell lines with known DNA damage response pathways - Rev3 mutant cell line (AID 743014); further: nearly all actives have a fitted effect of over 55% in size; further: potency means the concentration at half of the fitted maximal effect
[14] = qHTS assay to identify small molecule antagonists of the androgen receptor (AR) signaling pathway - cell viability counter screen (AID 743033; further: nearly all actives have a fitted effect of over 45% in size)
[15] = qHTS assay to identify small molecule antagonists of the androgen receptor (AR) signaling pathway using the MDA cell line - cell viability counter screen (AID 743041; further: nearly all actives have a fitted effect of over 45% in size)
Outline: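 In this qHTS counter assay, fluorescence intensity after CellTiter-Fluor addition indicated viability of MDA-kb2 AR-luc cells given compounds and R1881 for 16 h at 37C.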

[16] = qHTS assay for identifying genotoxic compounds that show differential cytotoxicity against isogenic chicken DT40 cell lines with known DNA damage response pathways - Rad54/Ku70 mutant cell line (AID 743015); further: nearly all actives have a fitted effect of over 60% in size; further: potency means the concentration at half of the fitted maximal effect
[17] = target: Androgen receptor (Homo sapiens) (UniProt P10275); assay: qHTS assay to identify small molecule antagonists of the androgen receptor (AR) signaling pathway (AID 743035; active means well fitted inhibition curve with a large enough effect in the signal ratio in the repeat runs, not every such curve was filed as active; the % refers to the signal ratio)
Outline: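 Reporter HEK293 cells were exposed to compounds and R1881 overnight (16 h, 37C); beta-lactamase activity was then quantified by FRET fluorescence.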

[18] = target: Androgen receptor (Homo sapiens) (UniProt P10275); assay: qHTS assay to identify small molecule agonists of the androgen receptor (AR) signaling pathway (AID 743036; active means well fitted activation curve with a large enough effect in the signal ratio in the repeat runs, with a control signal flat, not every such curve was filed as active; the % refers to the signal ratio)
Outline: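 Beta-lactamase under UAS control, stably integrated in HEK293 GripTite cells, reports receptor activation. After 16 h compound treatment, cells received FRET substrate for 2 h at room temperature before fluorescence reading.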

[19] = target: Androgen receptor (Homo sapiens) (UniProt P10275); assay: qHTS assay to identify small molecule agonists of the androgen receptor (AR) signaling pathway using the MDA cell line (AID 743040; further: nearly all actives have a fitted effect of over 20% in size)
Outline: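 Cell-based luciferase reporter: MDA-kb2, MMTV promoter (AR + GR response elements). 16 h compound exposure at 37C; ONE-Glo, 30 min RT, luminescence.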

[20] = target: Androgen receptor (Homo sapiens) (UniProt P10275); assay: qHTS assay to identify small molecule antagonists of the androgen receptor (AR) signaling pathway using the MDA cell line (AID 743042; further: nearly all actives have a fitted effect of over 55% in size)
Outline: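 MDA-kb2 cells (human breast carcinoma, stably carrying an MMTV-luciferase reporter responsive to AR and GR) were plated at 3,000 cells/well and preincubated 5 hr at 37C, then given compound plus R1881 agonist for 16 h. ONE-Glo luminescence was read.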

Measured: Potency

Chain of Androgen receptor (Homo sapiens) (P10275 whole entry, looked up): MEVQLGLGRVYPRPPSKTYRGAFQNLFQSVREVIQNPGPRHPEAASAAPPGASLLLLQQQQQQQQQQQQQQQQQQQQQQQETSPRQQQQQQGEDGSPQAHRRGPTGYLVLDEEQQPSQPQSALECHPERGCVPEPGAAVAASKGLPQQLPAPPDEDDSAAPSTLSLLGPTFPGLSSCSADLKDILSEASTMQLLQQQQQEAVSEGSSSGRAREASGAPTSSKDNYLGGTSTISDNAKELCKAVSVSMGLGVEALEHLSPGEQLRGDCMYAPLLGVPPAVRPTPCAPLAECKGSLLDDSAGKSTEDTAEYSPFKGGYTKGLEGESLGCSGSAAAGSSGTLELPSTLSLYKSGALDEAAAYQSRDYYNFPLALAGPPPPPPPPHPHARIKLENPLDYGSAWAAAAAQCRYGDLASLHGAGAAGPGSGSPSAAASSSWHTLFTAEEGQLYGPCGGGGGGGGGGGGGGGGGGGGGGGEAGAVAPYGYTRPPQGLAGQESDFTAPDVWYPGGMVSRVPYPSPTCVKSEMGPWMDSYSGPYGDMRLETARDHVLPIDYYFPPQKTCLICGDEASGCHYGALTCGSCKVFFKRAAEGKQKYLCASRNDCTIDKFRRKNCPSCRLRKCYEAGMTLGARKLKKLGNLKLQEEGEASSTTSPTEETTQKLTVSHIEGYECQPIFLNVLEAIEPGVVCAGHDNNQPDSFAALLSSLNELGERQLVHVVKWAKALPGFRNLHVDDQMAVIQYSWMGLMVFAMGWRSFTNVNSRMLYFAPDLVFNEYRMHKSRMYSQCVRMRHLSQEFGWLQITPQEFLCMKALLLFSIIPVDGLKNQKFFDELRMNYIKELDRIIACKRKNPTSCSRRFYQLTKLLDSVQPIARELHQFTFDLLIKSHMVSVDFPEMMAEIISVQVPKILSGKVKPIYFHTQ
Chain of Glucocorticoid receptor (Homo sapiens) (P04150 whole entry, looked up): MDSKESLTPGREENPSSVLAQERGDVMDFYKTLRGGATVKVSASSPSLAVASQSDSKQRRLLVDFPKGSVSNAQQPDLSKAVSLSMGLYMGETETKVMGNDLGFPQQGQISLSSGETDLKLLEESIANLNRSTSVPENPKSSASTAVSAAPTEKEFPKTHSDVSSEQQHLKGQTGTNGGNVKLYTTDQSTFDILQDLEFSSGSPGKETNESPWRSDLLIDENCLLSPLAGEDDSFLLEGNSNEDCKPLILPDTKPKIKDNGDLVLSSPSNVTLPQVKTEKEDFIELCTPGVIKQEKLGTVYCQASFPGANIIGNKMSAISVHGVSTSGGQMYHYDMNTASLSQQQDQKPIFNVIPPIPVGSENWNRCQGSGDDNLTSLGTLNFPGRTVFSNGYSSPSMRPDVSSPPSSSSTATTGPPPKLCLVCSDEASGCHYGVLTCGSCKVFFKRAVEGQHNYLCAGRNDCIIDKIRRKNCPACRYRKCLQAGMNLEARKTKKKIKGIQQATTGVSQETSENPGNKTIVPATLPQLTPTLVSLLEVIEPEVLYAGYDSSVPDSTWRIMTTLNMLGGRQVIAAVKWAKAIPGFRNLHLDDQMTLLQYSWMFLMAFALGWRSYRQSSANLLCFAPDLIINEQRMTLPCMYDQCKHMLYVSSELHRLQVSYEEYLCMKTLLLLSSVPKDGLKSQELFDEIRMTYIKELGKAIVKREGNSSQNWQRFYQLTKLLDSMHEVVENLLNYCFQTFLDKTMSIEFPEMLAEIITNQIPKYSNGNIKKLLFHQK

CCc1cc(Cl)c(OC)c(C(=O)NC[C@@H]2CCCN2CC)c1O
active: [12] 5.96 µM and 8.04 µM and 6.68 µM | [13] 7.5 µM and 9.02 µM and 9.44 µM
not listed: [16] | [17] | [18] | [19] | [20]
inactive: all other assays above

CCN1CC(CCN2CCOCC2)C(c2ccccc2)(c2ccccc2)C1=O (stereo not drawn)
not listed: [13] | [16] | [17] | [18] | [19] | [20]
inactive: all other assays above

COC(=O)c1ccc(OC)cc1
not listed: [17] | [18] | [19] | [20]
inactive: all other assays above

OCCN(CCO)c1ccccc1
not listed: [10] | [14] | [15] | [16]
inactive: all other assays above

CC1=C(O)C(=O)OC1C (stereo not drawn)
not listed: [10] | [17] | [18] | [19] | [20]
inactive: all other assays above

FC(F)(F)C(F)(F)C(F)(F)C(F)(F)C(F)(F)C(F)(F)C(F)(F)C(F)(F)Br
not listed: [10] | [14] | [17] | [18] | [19] | [20]
inactive: all other assays above

CCOC(=O)CS
not listed: [12] | [13] | [14] | [16] | [17] | [18] | [19] | [20]
inactive: all other assays above

CC(C)CC(=O)OCc1ccccc1
not listed: [10] | [13] | [15] | [16] | [17] | [18] | [19] | [20]
inactive: all other assays above

CN(C)CC[C@@H](c1ccc(Cl)cc1)c1ccccn1
not listed: [12] | [14] | [16] | [17] | [18] | [19] | [20]
inactive: all other assays above

O=C(Cl)c1cccc([N+](=O)[O-])c1
not listed: [12] | [13] | [16] | [17] | [18] | [19] | [20]
inactive: all other assays above

C=CCc1cc(OC)c(O)c(C(=O)NCCO)c1
not listed: [10] | [17] | [18] | [19] | [20]
inactive: all other assays above

NCCC(O)(P(=O)(O)O)P(=O)(O)O
not listed: [10] | [17] | [18] | [19] | [20]
inactive: all other assays above

CN1CCN(C2=Nc3cc(F)ccc3Cc3ccccc32)CC1
active: [13] 8.41 µM | [16] 23.7 µM
not listed: [12] | [14] | [15]
inactive: all other assays above

C[C@]12CCC(=O)C=C1CC[C@@H]1[C@@H]2CC[C@@]2(C)[C@H]1CC[C@]2(O)C(=O)CO
active: [9] 12 µM | [10] 0.338 µM
not listed: [12] | [13] | [16] | [17] | [18] | [19] | [20]
inactive: all other assays above

CC1=CC(=O)CC(C)(C)C1=O
not listed: [12] | [17] | [18] | [19] | [20]
inactive: all other assays above

Cc1cc2c(s1)Nc1ccccc1N=C2N1CCN(C)CC1
not listed: [12] | [13] | [16] | [17] | [18] | [19] | [20]
inactive: all other assays above

CCC(=O)c1ccc2c(c1)N(CCCN(C)C)c1ccccc1S2
active: [12] 4.73 µM | [13] 8.41 µM | [16] 7.5 µM
not listed: [10] | [14] | [15] | [17] | [20]
inactive: all other assays above
